Experimental data taken from the supplement of paper PMC6555819.

Legend:
Assay in all cases: PBM binding z-score (relative to random genomic background probes); higher = stronger binding; sequences stand for … in GC…GCGATTGACAGCGTAGAATGAAGG
[1] = test system: FXR:RXRa (NR concentration 270 nM, RXRa partner concentration 90 nM)
How it was run: (§1)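 On custom Agilent 4×180K arrays, double-stranded probes with 34-nt variable regions carried direct-repeat seeds, single-nucleotide variants, half-site ablations or random human genomic background. Ligand-free nuclear receptor dimers were applied for 1 h, and binding was read with antibodies against each partner (one per run). Binding z-scores come from regression-normalized fluorescence, with the random background probes as reference.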

[2] = test system: LXRa:RXRa (NR concentration 270 nM, RXRa partner concentration 90 nM)
How it was run: as §1

[3] = test system: LXRa homodimer (NR concentration 270 nM)
How it was run: as §1

[4] = test system: LXRb:RXRa (NR concentration 270 nM, RXRa partner concentration 90 nM)
How it was run: as §1

[5] = test system: LXRb homodimer (NR concentration 270 nM)
How it was run: as §1

[6] = test system: PPARa:RXRa (NR concentration 270 nM, RXRa partner concentration 90 nM)
How it was run: as §1

[7] = test system: PPARg:RXRa (NR concentration 180 nM, RXRa partner concentration 90 nM)
How it was run: as §1

[8] = test system: PPARg:RXRa 270nM:90nM, anti-RXR (NR concentration 270 nM, RXRa partner concentration 90 nM)
How it was run: as §1

[9] = test system: PPARg:RXRa 30nM:10nM, anti-RXR (NR concentration 30 nM, RXRa partner concentration 10 nM)
How it was run: as §1

[10] = test system: PPARg:RXRa 90nM:30nM, anti-RXR (NR concentration 90 nM, RXRa partner concentration 30 nM)
How it was run: as §1

[11] = test system: PPARg:RXRa DBDmut IVT, anti-RXR (DBD mutation: RXRa K156A/R161A, NR concentration 270 nM, RXRa partner concentration 90 nM)
How it was run: as §1

[12] = test system: PPARg:RXRa IVT, anti-PPARg (NR concentration 270 nM, RXRa partner concentration 90 nM)
How it was run: as §1

[13] = test system: PPARg DBDmut:RXRa IVT, anti-PPARg (DBD mutation: PPARg1 K132A/R137A, NR concentration 270 nM, RXRa partner concentration 90 nM)
How it was run: as §1

[14] = test system: PPARg DBDmut IVT, anti-PPARg (DBD mutation: PPARg1 K132A/R137A, NR concentration 270 nM)
How it was run: as §1

[15] = test system: PPARg homodimer (NR concentration 180 nM)
How it was run: as §1

[16] = test system: PXR:RXRa (NR concentration 270 nM, RXRa partner concentration 90 nM)
How it was run: as §1

[17] = test system: PXR homodimer (NR concentration 270 nM)
How it was run: as §1

[18] = test system: RARa:RXR (NR concentration 270 nM, RXRa partner concentration 90 nM)
How it was run: as §1

[19] = test system: RARa homodimer (NR concentration 270 nM)
How it was run: as §1

[20] = test system: RARb:RXRa (NR concentration 270 nM, RXRa partner concentration 90 nM)
How it was run: as §1

| Sequence | PBM binding z-score [1] | PBM binding z-score [2] | PBM binding z-score [3] | PBM binding z-score [4] | PBM binding z-score [5] | PBM binding z-score [6] | PBM binding z-score [7] | PBM binding z-score [8] | PBM binding z-score [9] | PBM binding z-score [10] | PBM binding z-score [11] | PBM binding z-score [12] | PBM binding z-score [13] | PBM binding z-score [14] | PBM binding z-score [15] | PBM binding z-score [16] | PBM binding z-score [17] | PBM binding z-score [18] | PBM binding z-score [19] | PBM binding z-score [20] |
| --- | --- | --- | --- | --- | --- | --- | --- | --- | --- | --- | --- | --- | --- | --- | --- | --- | --- | --- | --- | --- |
| TCTTGCAGATCAATAGAGGTTAAGAAAGTGCGCT | 0.606 | 3.34 | 0.219 | 2.04 | -0.44 | 1.9 | -0.17 | 1.1 | 1.84 | 1.35 | 0.862 | 0.37 | 0.336 | -0.0409 | -0.12 | 3.03 | 0.036 | 1.91 | -0.478 | 0.805 |
| GGAACGAGGGTATTCGAGTTGATAGCATGGCGAT | 0.27 | 2.1 | -0.446 | -0.313 | -1.2 | -0.309 | 0.371 | -0.244 | -0.476 | -0.646 | 0.383 | 0.201 | -0.0387 | -0.595 | -0.648 | 1.19 | -0.17 | 0.11 | -0.18 | -0.145 |
| TGAATGAGGTTAAAGATCAGGAAACGTGGCGTCG | 3.12 | 2.5 | -0.309 | 1.69 | -0.0435 | 4.49 | 5.58 | 6.34 | 4.41 | 6.93 | 2.17 | 3.35 | 0.769 | 0.42 | 1.22 | 2.17 | -0.325 | 3.49 | -0.294 | 1.94 |
| CCTACTGGGCCAGAAAGGTCATTGATGCCGATAA | 3.9 | 4.7 | 3.35 | 4.16 | 0.28 | 4.76 | 2.59 | 3.87 | 1.21 | 2.91 | 2.56 | 3.3 | -0.848 | -1.13 | 2.14 | 4.76 | 2.21 | 5.01 | 1.75 | 3.73 |
| GCTACTAGGTCAACTGATGGTCAGCTAAAGCTCG | 4.07 | 3.11 | 0.488 | 2.22 | 0.314 | 4.47 | 7.27 | 6.19 | 3.31 | 5.71 | 8 | 8.03 | 2.65 | 2.15 | 2.57 | 1.75 | -0.307 | 3.07 | 0.12 | 4.25 |
| CAGCCTAGGACAGGGCCAGTATAGGAGGAACGTT | -0.452 | -0.926 | -0.352 | -0.799 | -0.979 | -0.804 | 0.36 | -0.522 | -0.216 | -0.473 | -0.459 | -0.805 | -1.23 | -1.3 | 0.0188 | -0.859 | -0.323 | -0.684 | -0.467 | -0.0437 |
| ATCTCTAGGTAACCAAGTGCAGTGAATGCCGAAC | -0.0336 | 0.0225 | -0.464 | -0.183 | 0.282 | -0.0554 | 0.325 | 0.259 | -0.0021 | 0.298 | 3.33 | 2.57 | 1.12 | 0.604 | -0.00797 | 0.128 | 0.228 | 0.0514 | -0.0338 | 0.281 |
